This is a sample that favours compounds with a hit; in the whole collection about 9.4% have one here.
Pf growth 96h: P. falciparum growth inhibition at 96 hour, primary screen for plastid delayed-death inhibitors; P. falciparum luciferase reporter growth, 96 h; Potency, µM (top dose mostly 28.7 µM), for the others: top-dose activity change, negative = inhibition, actives largely listed as inhibitors; actives 6.9% (n = 320,000); further: on the % scale 0 is the no-effect control and ±100 the full control effect
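Compounds incubated with erythrocytes infected by luciferase-expressing P. falciparum (2% hematocrit, 0.05% parasitemia final) for 96 hours, 37 C in 5% CO2. Growth inhibition scored as decreased luciferase luminescence.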
SARS PLP yeast: SARS-CoV PLP inhibition in yeast; S. cerevisiae expressing SARS-CoV PLpro, growth rescue; Potency, µM (top dose mostly 32.9 µM), for inactives: at the highest dose activity, positive = growth rescue, hits mostly activators; actives 0.19% (n = 330,000); AID 485353; calls by dose curve; further: 0% is about no effect; nearly all actives have a fitted effect of over 55% in size
Pf growth 48h: inhibits P. falciparum growth in the first generation, 48 h; Potency, µM (doses to about 28.7 µM), without a hit: at the top dose activity change, negative = inhibition, hits mostly inhibitors; P. falciparum luciferase growth in erythrocytes, 48 h; actives 5.9% (n = 310,000); AID 504832; further: on the % scale 0 is the no-effect control and ±100 the full control effect
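Cell-based growth assay: transgenic P. falciparum expressing firefly luciferase, cultured in red cells within RPMI 1640 containing 0.5% w/v Albumax, 24 mM bicarbonate and gentamycin. A drop in luciferase activity indicates inhibition.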
AMA1-RON2 inh: AMA1-RON2 (P. falciparum) interaction inhibition. AlphaScreen AMA1-biotinylated RON2 peptide binding. Potency, µM (series often up to 58.2 µM), inactives show top-dose activity change, negative = inhibition, hits mostly inhibitors. actives 0.2% (n = 360,000);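 further: 0% = vehicle wells and -100% = peptide control; nearly all actives have a fitted effect of over 45% in size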
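AMA1 (3D7) with his tag at 25 nM final met compounds first, then biotinylated RON2 peptide at 25 nM; detection used donor plus acceptor beads, 10 µg/mL apiece, read by AlphaScreen after 30 min at room temperature.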
* hit, by the source's call; i = inactive; u = inconclusive; x = no result shown; [ ] = another dose, or the depositor's remark. Unless noted, the call rests on the fitted dose curve; in most records, active means well fitted curve in the direction sought with a large enough effect; inconclusive means small, poorly fitted or top-dose-only effect, or another doubt; inactive means no such curve, though single readings can be large; an effect the other way counts as inactive or inconclusive. Potency means the concentration at half of the fitted maximal effect.

SMILES | Pf growth 96h | SARS PLP yeast | Pf growth 48h | AMA1-RON2 inh
COc1ccc(NC(=O)COc2ccc(/C=C/c3cccc[n+]3C)cc2OC)cc1 | 5% | -4% | 0.93µM* | -1%
CS(=O)(=O)c1ccc([C@@H](O)[C@@H](COC(=O)CN)NC(=O)C(Cl)Cl)cc1 | 1.9µM* | x | u | x
O=C(O)c1nccnc1C(=O)Nc1ccc(Oc2c(Cl)cccc2Cl)nc1 | u | -1% | 17% | -13%
CC1(C)Cc2ccccc2-c2nnc(-c3cccnc3)n21 | x | 2% | 2.3µM* | 6%
CCCCC[C@@H]1CCCCC[C@@H](O)C[C@@H](O)[C@H](O)/C=C/C(=O)O1 | x | x | x | -1%
COC(=O)c1cc(NC(=O)Cc2ccc(OC)cc2)cc(C(=O)OC)c1 | x | 0% | u | 6%
O=C(OCc1cnc(Cl)s1)c1ccc(Cl)cc1 | 46% | 5% | 40% | 35%
COc1ccc(-c2c(-c3ccccc3OC)oc3ccccc23)cc1F | 2.6µM* | 0% | 2.9µM* | 2%
COc1ccc(C2/C=C\CN(CC(C)(C)C)CC(=O)N2Cc2ccc(F)cc2)cc1 (stereo not drawn) | u | -7% | u | 34%
Cc1ccc(C(=O)NN2C(=O)C3C4C=CC(C4)[C@@H]3C2=O)cc1 (stereo partly drawn) | 82% | -5% | 1.9µM* | 6%
CCCCn1c(N)c(N(CCOC)C(=O)c2cc(-c3ccc(OC)cc3)nc3ccccc23)c(=O)[nH]c1=O | u | x | 9.3µM* | 22%
N#CCSc1nnc(COc2cccc3ccccc23)n1-c1ccccc1 | 25% | -4% | u | -12%
CN1CCN(C(=O)C2CCC(CNS(=O)(=O)c3cccc4cccnc34)CC2)CC1 (stereo not drawn) | u | 5% | x | 2%
CCN(CC)C(=O)c1ccc(-c2ccccc2)cc1 | u | 6% | u | -5%
CC(NC(=O)CCl)c1ccccc1Br (stereo not drawn) | 1.5µM* | 13% | 1.5µM* | 2%
Cc1ccc(C)c(NC(=S)N(CCc2nc3cc(C)c(C)cc3[nH]2)Cc2cccnc2)c1 | -10% | 4% | u | -1%
COC(=O)c1cc(NC(=O)c2cc(-c3ccc(C(F)(F)F)cc3)oc2C(F)(F)F)ccc1N1CCOCC1 | 1.5µM* | 0% | 2.1µM* | -22%
COc1cccc(-c2c(-c3cc(OC)cc(OC)c3)n(C)c3ccc(-c4ccc5[nH]ccc5c4)cc23)c1 | u | -3% | 5.9µM* | -2%
Clc1ccc2nc(N3CCNCC3)nc(-c3ccccc3)c2c1 | 9%[5.75 µM] | -9% | 12µM* | 21%
O=C(O)c1sccc1S(=O)(=O)N1CCCCC1 | x | x | x | -4%
C/C(=N/O)c1ccc2c(c1)OCCOCCOc1cc(/C(C)=N/O)ccc1OCCOCCO2 | 13µM* | -12% | u | 12%
O=C(OC(C(=O)Nc1cc(Cl)cc(Cl)c1)c1ccccc1)C1=COCCO1 (stereo not drawn) | -18% | -40% | -2% | 0%
Oc1ccc(/C=N/Nc2cc(N3CCCC3)nc(N3CCCC3)n2)cc1 | 2.1µM* | 2% | u | 7%
Cc1cc(F)ccc1S(=O)(=O)Nc1ccccc1C(=O)NC1CCN(Cc2ccccc2)CC1 | 3.3µM* | 4% | 2.9µM* | -16%
O=C(C1CCN(S(=O)(=O)c2cccs2)CC1)N1CCN(c2ccccc2O)CC1 | 7.4µM* | -2% | u | 3%
SMILES | Pf growth 96h | SARS PLP yeast | Pf growth 48h | AMA1-RON2 inh
COc1cc(C(=O)NC(=S)Nc2ccc(Cc3ccncc3)cc2)cc(OC)c1OC | 40% | -2% | 10µM* | 65%
CC(C)(CSc1ncccn1)NS(=O)(=O)c1ccccc1 | 10% | 0% | -5% | -6%
CCOc1ccc(OCCC(=O)N(CCC(C)C)c2c(N)n(Cc3ccccc3)c(=O)[nH]c2=O)cc1 | 14% | x | 10µM* | 20%
CCc1nnc(NC(=O)c2cccc(C(=O)Nc3nnc(CC)s3)n2)s1 | 9.3µM* | -31% | -5% | 65%
c1cncc(-c2nc(N3CCOCC3)c3c4c(sc3n2)CCC4)c1 | u | 0% | u | 0%
COc1cc(C)c(S(=O)(=O)n2ccc(C)n2)cc1C | 15µM* | 1% | x | -11%
CCOC(=O)c1c(NC(=O)C2COc3ccccc3O2)sc2c1CC(C)(C)NC2(C)C (stereo not drawn) | u | -22% | u | -14%
CCC(C)[C@H](NC(=O)N1CCn2c1nc1ccccc12)C(=O)NCCc1ccccc1 (stereo partly drawn) | u | 0% | u | 67%
COCCN=C1Sc2nc3ccc(C)cc3cc2CN1Cc1ccco1 | u | -6% | x | 58%
COc1ccccc1OCC(=O)N1CCCCCC1 | x | x | x | 8%
Cn1c(=O)n(C)c2cc(NC(=O)c3cccc([N+](=O)[O-])c3)c(Br)cc21 | 28%[5.75 µM] | 1% | 24%[5.75 µM] | 8%
Cc1nn(-c2ccccc2)c(Cl)c1C(=O)N(C)c1nc(-c2ccc(F)cc2)cs1 | 7.4µM* | -26% | 22% | x
COc1ccc(C(=O)Nc2cccc(C)n2)cc1S(=O)(=O)N1CCCc2ccccc21 | x | x | x | -6%
COC1=C(Nc2ccc(O)cc2)C(=O)c2ccccc2C1=O | 12µM* | -7% | u | u
O=C(O)c1ccc(N/N=C/C=C/c2ccccc2[N+](=O)[O-])cc1 | i | 2% | i | u
O=C(CN1C(=O)COc2ccccc21)c1cccc(Cl)c1 | u | -1% | 10% | 0%
CCN(CC)S(=O)(=O)c1cccc(NC(=O)c2cccc(S(=O)(=O)N3CCCC3)c2)c1 | 12µM* | -4% | 9.3µM* | -7%
CC(=O)Nc1ccc(S(=O)(=O)NCC2CCCO2)cc1 (stereo not drawn) | x | x | x | -3%
Cc1ccc(C(=O)NCCNc2ncc(C(F)(F)F)cc2Cl)cc1[N+](=O)[O-] | 7.4µM* | 2% | u | 3%
Cc1cc(C)cc(N(C(=O)Cn2nnc3ccccc32)C(C(=O)NCc2ccco2)c2ccncc2)c1 (stereo not drawn) | 18% | -1% | -21% | 8%
CCN1CCN(c2cc(C)c3cc(NC(=O)c4ccc5c(c4)OCO5)ccc3n2)CC1 | -5% | 26% | 3.3µM* | 5%
CC(=O)N1CC(=O)Nc2ccc(C)cc2C1c1ccccc1 (stereo not drawn) | 9% | -1% | 4%[0.00184 µM] | -1%
C/C(O)=c1/ccc2cccc3nc(C)nc1c23 | u | 0% | u | 20%
Cc1ccc(C2=NN(C(=S)Nc3ccccc3)C(c3ccco3)C2)cc1 (stereo not drawn) | 9.3µM* | -1% | 45% | 24%

Assay outcomes (PubChem BioAssay)
